{"source": "PubChem BioAssay (NCATS)", "key": {"[1]": {"assay": "Cytotoxicity counterscreen for NFkB agonists and antagonists (AID 624476); also: potency is read from the fitted curve at half-maximal effect"}, "[2]": {"assay": "qHTS Assay for Identification of Small Molecule Antagonists for NFkB Signaling Pathway. (AID 624479; calls by dose curve;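 also: pathway stimulated with TNF alpha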; also: potency is read from the fitted curve at half-maximal effect)"}, "[3]": {"assay": "Cell Proliferation Assay against the TMD8 Cell Line (AID 651645);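 also: cells exposed to compound for 48 h before reading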", "conditions": "TMD8 DLBCL cell line proliferation/viability; at 46.1 µM (top of the series)", "procedure,_shortened": "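500 TMD8 cells/well, RPMI + Glutamax, no phenol red, 5% FBS; cpd added immediately; 48 h, 37C, 5% CO2; CellTiter-Glo, luminescence. Controls: DMSO = 100%, bortezomib 9.2 uM final = 0%.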"}, "[4]": {"assay": "Cell Proliferation Assay against the HBL1 Cell Line (AID 651646);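 also: cells exposed to compound for 48 h before reading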", "conditions": "HBL1 DLBCL cells; at 46.1 µM (top of the series)", "procedure,_shortened": "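Luminescent ATP read-out (CellTiter-Glo) after 48 h compound exposure of HBL1 cells at 37 °C; percent activity was scaled between DMSO as 100% and 9.2 uM bortezomib (final) as 0%.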"}, "[5]": {"assay": "Cell Proliferation Assay against the TMD8 Cell Line (Caspase readout at 16 hrs) (AID 651712); also: potency is read from the fitted curve at half-maximal effect", "procedure,_shortened": "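Apoptotic response of TMD8 cells was judged from caspase 3/7 activation following a 16 hour compound incubation at 37 °C. Luminescent signal was converted to percent activity, with DMSO set as 0% and 9.2 uM final bortezomib as 100%.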"}, "[6]": {"assay": "Cell Proliferation Assay against the TMD8 Cell Line (Caspase readout at 8 hrs) (AID 651713); also: potency is read from the fitted curve at half-maximal effect", "procedure,_shortened": "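TMD8 cells in RPMI plus 5% FBS were treated with compound for 8 h at 37C. Caspase 3/7 activation was read by Caspase-Glo luminescence. Percent activity was scaled from DMSO (0%) to 9.2 uM bortezomib final (100%).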"}, "[7]": {"assay": "qHTS Assay for Identification of Small Molecule Agonists for NFkB Signaling Pathway. (AID 624478); also: 0% is about no effect", "procedure,_shortened": "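NFkB-bla ME-180 cells carry a beta-lactamase reporter. They received compound plus TNF alpha at 10 pM final (its EC50) for 5 h at 37 C. Reporter activity was read as 460/530 nm emission ratio after 2 h LiveBLAzer substrate loading.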"}}, "note": "Results filed as inconclusive are left out. The source made the active and inactive calls. Unless noted, calls follow the shape of the dose curve; as a rule, active = well fitted curve in the direction sought with a large enough effect; inconclusive = small, poorly fitted or top-dose-only effect, or another doubt; inactive = no such curve, though single readings can be large; an effect the other way counts as inactive or inconclusive."}
{"smiles": "CC(C)[C@H](C(=O)Nc1ccc(C(=O)NO)cc1)c1ccccc1", "values": [{"measurement": "Potency", "setting": "[1]", "value": "18.7 µM (active)"}, {"measurement": "Potency", "setting": "[2]", "value": "inactive"}, {"measurement": "viability (% of control)", "setting": "[3]", "value": 0.267, "unit": "%"}, {"measurement": "viability, percent of control", "setting": "[4]", "value": 0.0861, "unit": "%"}, {"measurement": "Potency", "setting": "[5]", "value": "0.166 µM (active)"}]}
{"smiles": "CCCCCN(CCC12CC3CC(CC(C3)C1)C2)C(=O)NCCCc1ccncc1", "values": [{"measurement": "Potency", "setting": "[1]", "value": "23.5 µM (active)"}, {"measurement": "Potency", "setting": "[2]", "value": "21.1 µM (active)"}, {"measurement": "viability (% of control)", "setting": "[3]", "value": 1.96, "unit": "%"}, {"measurement": "viability, percent of control", "setting": "[4]", "value": 1.97, "unit": "%"}, {"measurement": "Potency", "setting": "[6]", "value": "23.5 µM (active)"}]}
{"smiles": "C[C@@H](Oc1cc(-c2cnn(C3CCNCC3)c2)cnc1N)c1c(Cl)ccc(F)c1Cl", "values": [{"measurement": "Potency", "setting": "[1]", "value": "inactive"}, {"measurement": "viability (% of control)", "setting": "[3]", "value": 2.18, "unit": "%"}, {"measurement": "viability, percent of control", "setting": "[4]", "value": -0.628, "unit": "%"}, {"measurement": "Potency", "setting": "[6]", "value": "26.4 µM (active)"}]}
{"smiles": "COc1cc2nccc(Oc3ccc(NC(=O)C4(C(=O)Nc5ccc(F)cc5)CC4)cc3)c2cc1OC", "values": [{"measurement": "outcome", "setting": "[7]", "value": "inactive"}, {"measurement": "Potency", "setting": "[2]", "value": "16.8 µM (active)"}, {"measurement": "viability (% of control)", "setting": "[3]", "value": 18.7, "unit": "%"}, {"measurement": "viability, percent of control", "setting": "[4]", "value": 3.78, "unit": "%"}, {"measurement": "Potency", "setting": "[5]", "value": "26.4 µM (active)"}]}
{"smiles": "Clc1ccc2ncc(-c3cccc(NC4CNC4)n3)n2c1", "values": [{"measurement": "outcome", "setting": "[7]", "value": "inactive"}, {"measurement": "Potency", "setting": "[2]", "value": "6.68 µM (active)"}, {"measurement": "viability (% of control)", "setting": "[3]", "value": 1.46, "unit": "%"}, {"measurement": "viability, percent of control", "setting": "[4]", "value": 34.2, "unit": "%"}]}
{"smiles": "C=CC(=O)Nc1cc2c(Nc3ccc(F)c(Cl)c3)ncnc2cc1C#CC(C)(C)N1CCN(C)CC1", "values": [{"measurement": "Potency", "setting": "[1]", "value": "7.43 µM (active)"}, {"measurement": "Potency", "setting": "[2]", "value": "4.73 µM (active)"}, {"measurement": "viability (% of control)", "setting": "[3]", "value": -0.868, "unit": "%"}, {"measurement": "viability, percent of control", "setting": "[4]", "value": 0.0807, "unit": "%"}, {"measurement": "Potency", "setting": "[6]", "value": "5.26 µM (active)"}]}
{"smiles": "Nc1nccc(Oc2ccc(NC(=O)c3c[nH]cc(-c4ccc(F)cc4)c3=O)cc2F)c1Cl", "values": [{"measurement": "Potency", "setting": "[1]", "value": "18.7 µM (active)"}, {"measurement": "Potency", "setting": "[2]", "value": "5.95 µM (active)"}, {"measurement": "viability (% of control)", "setting": "[3]", "value": 4.79, "unit": "%"}, {"measurement": "viability, percent of control", "setting": "[4]", "value": 14.4, "unit": "%"}, {"measurement": "Potency", "setting": "[5]", "value": "inactive"}, {"measurement": "Potency", "setting": "[6]", "value": "inactive"}]}
{"smiles": "CN1CCC(CNc2ccc3ncc(-c4cccc(OC(F)(F)F)c4)n3n2)CC1", "values": [{"measurement": "Potency", "setting": "[1]", "value": "26.4 µM (active)"}, {"measurement": "Potency", "setting": "[2]", "value": "23.7 µM (active)"}, {"measurement": "viability (% of control)", "setting": "[3]", "value": 4.73, "unit": "%"}, {"measurement": "viability, percent of control", "setting": "[4]", "value": 3.91, "unit": "%"}, {"measurement": "Potency", "setting": "[6]", "value": "23.5 µM (active)"}]}
{"smiles": "NC(=O)Nc1cc(-c2cccc(F)c2)sc1C(=O)N[C@H]1CCCNC1", "values": [{"measurement": "Potency", "setting": "[1]", "value": "1.32 µM (active)"}, {"measurement": "Potency", "setting": "[2]", "value": "14.9 µM (active)"}, {"measurement": "viability (% of control)", "setting": "[3]", "value": 5.07, "unit": "%"}, {"measurement": "viability, percent of control", "setting": "[4]", "value": 19.6, "unit": "%"}, {"measurement": "Potency", "setting": "[5]", "value": "0.0418 µM (active)"}]}
{"smiles": "C=C1C(=CC=C2CCCC3(C)[C@@H]([C@H](C)C=CC=CC(O)(CC)CC)CC[C@@H]23)C[C@@H](O)C[C@@H]1O", "note": "(some centres undefined)", "values": [{"measurement": "Potency", "setting": "[1]", "value": "23.5 µM (active)"}, {"measurement": "Potency", "setting": "[2]", "value": "16.8 µM (active)"}, {"measurement": "viability (% of control)", "setting": "[3]", "value": 3.4, "unit": "%"}, {"measurement": "viability, percent of control", "setting": "[4]", "value": 2.25, "unit": "%"}]}
{"smiles": "CC(C)c1ccc(Cn2ccc3c4c(N)nc(NC5CC5)nc4ccc32)cc1", "values": [{"measurement": "Potency", "setting": "[1]", "value": "9.35 µM (active)"}, {"measurement": "Potency", "setting": "[2]", "value": "16.8 µM (active)"}, {"measurement": "viability (% of control)", "setting": "[3]", "value": 1.25, "unit": "%"}, {"measurement": "viability, percent of control", "setting": "[4]", "value": 1.62, "unit": "%"}, {"measurement": "Potency", "setting": "[6]", "value": "6.62 µM (active)"}]}
{"smiles": "COC(=O)c1ccc2c(C(=Nc3ccc(N(C)C(=O)CN4CCN(C)CC4)cc3)c3ccccc3)c(O)[nH]c2c1", "values": [{"measurement": "Potency", "setting": "[1]", "value": "23.5 µM (active)"}, {"measurement": "viability (% of control)", "setting": "[3]", "value": 1.41, "unit": "%"}, {"measurement": "viability, percent of control", "setting": "[4]", "value": 2.34, "unit": "%"}, {"measurement": "Potency", "setting": "[5]", "value": "0.469 µM (active)"}, {"measurement": "Potency", "setting": "[6]", "value": "26.4 µM (active)"}]}
{"smiles": "Cc1ccc(C(=O)Nc2ccc(CN3CCN(C)CC3)c(C(F)(F)F)c2)cc1C#Cc1cnc2cccnn12", "values": [{"measurement": "Potency", "setting": "[1]", "value": "20.9 µM (active)"}, {"measurement": "Potency", "setting": "[2]", "value": "2.66 µM (active)"}, {"measurement": "viability (% of control)", "setting": "[3]", "value": 1.83, "unit": "%"}, {"measurement": "viability, percent of control", "setting": "[4]", "value": 2.46, "unit": "%"}, {"measurement": "Potency", "setting": "[5]", "value": "0.662 µM (active)"}, {"measurement": "Potency", "setting": "[6]", "value": "23.5 µM (active)"}]}
